Data from PubChem BioAssay (NCI).
This is part of a sample that, as a whole, favours compounds with a hit. Of some 83,000 tested, about 20% had one in any assay.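 Each cell line was grown in a 96-well plate and treated with one concentration of compound for 48 hours. Values below 10 were considered active.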 Activity calls are given as the source filed them.

Columns and labels:
Experiment in all cases: NCI-60 one-dose screen, 48 h (100 = growth as untreated, 0 = no growth, -100 = all killed)
Conditions in all cases: 10 µM unless noted
NCI-H23 lung = tested on: NCI-H23 lung
NCI-H226 lung = tested on: NCI-H226 lung
NCI-H322M lung = tested on: NCI-H322M lung
HOP-62 NSCLC = tested on: HOP-62 NSCLC
NCI-H460 lung = tested on: NCI-H460 lung
HOP-92 NSCLC = tested on: HOP-92 NSCLC
A549/ATCC NSCLC = tested on: A549/ATCC NSCLC
786-0 renal = tested on: 786-0 renal
COLO 205 colon = tested on: COLO 205 colon

Measured: growth

O=c1c2c(=NCCCN3CCCC3)cc3c(=O)n(CCCN4CCCC4)c(=O)c4c(NCCCN5CCCC5)cc(c(O)n1CCCN1CCCC1)c2c4-3
active: NCI-H23 lung -2.37% | NCI-H226 lung -26.3% | NCI-H322M lung -29.5% | HOP-62 NSCLC -13.7% | NCI-H460 lung -32.1% | HOP-92 NSCLC 0.433% | A549/ATCC NSCLC 7.79% | 786-0 renal -13.9% | COLO 205 colon -68.4%

O=C(c1ccccc1)C(CN1CCCCC1)c1ccccc1 (configuration not stated)
inactive: NCI-H23 lung 91.4% | NCI-H226 lung 91.6% | NCI-H322M lung 88.3% | HOP-62 NSCLC 68.2% | NCI-H460 lung 68.7% | A549/ATCC NSCLC 79.9% | COLO 205 colon 10.1%
active: HOP-92 NSCLC -12.2% | 786-0 renal 1.38%

COc1ccc(Oc2ccccc2NC(=O)CNC(=O)c2cccc3ccccc23)cc1
inactive: NCI-H23 lung 36.7% [5 µM] | NCI-H226 lung 61.4% [5 µM] | NCI-H322M lung 45.5% [5 µM] | HOP-62 NSCLC 31.5% [5 µM] | NCI-H460 lung 11.9% [5 µM] | HOP-92 NSCLC 52.1% [5 µM] | A549/ATCC NSCLC 20.8% [5 µM] | 786-0 renal 30.1% [5 µM]
active: COLO 205 colon -20% [5 µM]

N#Cc1c(-c2ccccc2)cc(-c2ccccc2)n(CC(=O)O)c1=O
inactive: NCI-H23 lung 70.2% | NCI-H226 lung 75.2% | NCI-H322M lung 96.9% | HOP-62 NSCLC 53.8% | NCI-H460 lung 40.7% | HOP-92 NSCLC 61.7% | A549/ATCC NSCLC 51.9% | 786-0 renal 62.9% | COLO 205 colon 68.4%

CC1C(C)N(C(=O)CCl)c2ccccc2N1C(=O)CCl (configuration not stated)
active: NCI-H23 lung -61.1% | NCI-H322M lung 3.9% | HOP-62 NSCLC -67.3% | NCI-H460 lung -37.3% | HOP-92 NSCLC -40.7% | 786-0 renal -55.1% | COLO 205 colon -70.6%
inactive: NCI-H226 lung 13.7% | A549/ATCC NSCLC 38.4%

CC(=O)c1ccc(NS(=O)(=O)c2ccc([N+](=O)[O-])cc2)cc1
inactive: NCI-H23 lung 105% | NCI-H226 lung 99.4% | NCI-H322M lung 121% | HOP-62 NSCLC 87% | NCI-H460 lung 114% | HOP-92 NSCLC 83.4% | A549/ATCC NSCLC 95.5% | 786-0 renal 105% | COLO 205 colon 106%

CCOC(=O)C(C(=O)OCC)C1CCCCC1
inactive: NCI-H23 lung 106% | NCI-H226 lung 98.7% | NCI-H322M lung 94% | HOP-62 NSCLC 107% | NCI-H460 lung 106% | HOP-92 NSCLC 82.4% | A549/ATCC NSCLC 96.8% | 786-0 renal 96.4% | COLO 205 colon 112%

N/C(=N\C(N)=N\c1nc2ccccc2s1)c1ccnc(Cl)c1
inactive: NCI-H23 lung 43.4% | NCI-H226 lung 48.8% | NCI-H322M lung 70.1% | HOP-62 NSCLC 44.4% | NCI-H460 lung 17.3% | HOP-92 NSCLC 73.9% | A549/ATCC NSCLC 47.4% | 786-0 renal 41.1% | COLO 205 colon 18.1%

COC(=O)[C@H]1[C@H]2C[C@@H]3c4[nH]c5cc(OC)ccc5c4CCN3C[C@H]2C[C@@H](OC(=O)/C=C/c2cc(OC)c(OC)c(OC)c2)[C@@H]1OC
inactive: NCI-H23 lung 93.5% | NCI-H226 lung 101% | NCI-H322M lung 88.6% | HOP-62 NSCLC 61.6% | NCI-H460 lung 48.6% | HOP-92 NSCLC 60.5% | A549/ATCC NSCLC 74.2% | 786-0 renal 58.9% | COLO 205 colon 67.6%

Nc1c(C(=O)Nc2cccc(Cl)c2)sc2nc3c(cc12)C(O)CCC3 (configuration not stated)
active: COLO 205 colon 5.9%
inactive: NCI-H23 lung 29.8% | NCI-H226 lung 62.3% | NCI-H322M lung 62.3% | HOP-62 NSCLC 46.8% | NCI-H460 lung 11.2% | HOP-92 NSCLC 13.6% | A549/ATCC NSCLC 24.7% | 786-0 renal 53.3%

Cn1c(N2N=C(c3ccc(Cl)cc3)CC2c2ccccc2)nc(-c2ccccc2)c(C#N)c1=O (configuration not stated)
inactive: NCI-H23 lung 66.3% | NCI-H226 lung 74.5% | NCI-H322M lung 83.5% | HOP-62 NSCLC 83% | NCI-H460 lung 58.7% | HOP-92 NSCLC 16% | A549/ATCC NSCLC 64.8% | 786-0 renal 84.4% | COLO 205 colon 99.4%

COc1ccc2c(c1)sc1nc(-c3ccc(N(C)C)cc3)cn12
inactive: NCI-H23 lung 99.2% | NCI-H226 lung 139% | NCI-H322M lung 98.2% | HOP-62 NSCLC 105% | NCI-H460 lung 85% | HOP-92 NSCLC 34.3% | A549/ATCC NSCLC 96.6% | 786-0 renal 89.7% | COLO 205 colon 93.7%

Cc1nn2c(/C=C3/C(=O)Nc4cc(Cl)ccc43)c(-c3ccccc3)nc2s1
active: HOP-92 NSCLC -27.8% | A549/ATCC NSCLC -28.7% | 786-0 renal -74.8%
inactive: NCI-H23 lung 34.9% | NCI-H226 lung 95.2% | NCI-H322M lung 31% | HOP-62 NSCLC 20.4% | NCI-H460 lung 13.6% | COLO 205 colon 21.8%

CC[C@@H](C)/C=C(C)/C=C/C(O)=C1\C(=O)N[C@@H](Cc2ccc(OC(=O)[C@@](OC)(c3ccccc3)C(F)(F)F)cc2)C1=O
inactive: NCI-H23 lung 99.2% | NCI-H226 lung 104% | NCI-H322M lung 91% | HOP-62 NSCLC 110% | NCI-H460 lung 79.8% | HOP-92 NSCLC 41.5% | A549/ATCC NSCLC 97.2% | 786-0 renal 90.8% | COLO 205 colon 118%

COC(=O)[C@H](Cc1cn(C)cn1)NC(=O)[C@H](C)NC(=O)Nc1cc(C(F)(F)F)cc(C(F)(F)F)c1
active: NCI-H23 lung -60.9% [100 µM] | NCI-H226 lung -33.9% [100 µM] | NCI-H322M lung -54.6% [100 µM] | HOP-62 NSCLC -95.3% [100 µM] | NCI-H460 lung -34.3% [100 µM] | HOP-92 NSCLC -95.3% [100 µM] | A549/ATCC NSCLC -25% [100 µM] | 786-0 renal -80.8% [100 µM] | COLO 205 colon -92% [100 µM]

CCOC(=O)/C(=C/CC/C(C)=C/CC/C(C)=C/CCc1ccoc1)CC(=O)N1CCCCC1
inactive: NCI-H23 lung 66.4% | NCI-H226 lung 73% | HOP-62 NSCLC 86% | 786-0 renal 86.3%
active: NCI-H322M lung -91.8% | NCI-H460 lung -56.4% | HOP-92 NSCLC -11.2% | A549/ATCC NSCLC 5.91% | COLO 205 colon 1.9%

COc1ccc(-c2cc(-c3nnc(SCC(=O)Nc4ccc(C(C)=O)cc4)n3-c3ccccc3)c3ccccc3n2)cc1OC
inactive: NCI-H23 lung 96.2% | NCI-H226 lung 105% | NCI-H322M lung 102% | HOP-62 NSCLC 84% | NCI-H460 lung 103% | HOP-92 NSCLC 104% | A549/ATCC NSCLC 94.9% | 786-0 renal 97.1% | COLO 205 colon 98.8%

O=C(O)C1C(c2ccccc2)c2ccccc2C(O)C1CO (configuration not stated)
inactive: NCI-H23 lung 106% | NCI-H226 lung 105% | NCI-H322M lung 112% | HOP-62 NSCLC 107% | NCI-H460 lung 111% | HOP-92 NSCLC 89.1% | A549/ATCC NSCLC 111% | 786-0 renal 107% | COLO 205 colon 99.7%

CCOc1cc(/C=C/C(=O)C(C(=O)/C=C/c2ccc(OC(=O)CNc3nnc(C)s3)c(OCC)c2)C(=O)CNc2nnc(C)s2)ccc1OC(=O)CNc1nnc(C)s1
active: NCI-H23 lung -2.16% | NCI-H226 lung -14.8% | NCI-H322M lung 6.22% | HOP-62 NSCLC 3.59% | NCI-H460 lung -46.8% | HOP-92 NSCLC -25.6% | A549/ATCC NSCLC 8.11% | 786-0 renal -73.7% | COLO 205 colon -55%

CCOC(=O)C1=CCC(n2cc(C)c(=O)[nH]c2=O)O1 (configuration not stated)
inactive: NCI-H23 lung 102% | NCI-H226 lung 89.5% | NCI-H322M lung 101% | HOP-62 NSCLC 104% | NCI-H460 lung 114% | HOP-92 NSCLC 65% | A549/ATCC NSCLC 96.7% | 786-0 renal 105% | COLO 205 colon 90.1%

C[C@@H]1CN(c2nc3c(cc2F)c(=O)c(C(=O)O)cn3C(C)(C)C)C[C@H](C)N1
inactive: NCI-H23 lung 95.2% | NCI-H226 lung 91% | NCI-H322M lung 93.7% | HOP-62 NSCLC 98.5% | NCI-H460 lung 107% | HOP-92 NSCLC 71.6% | A549/ATCC NSCLC 99.9% | 786-0 renal 112% | COLO 205 colon 110%

C(=C1c2ccccc2-c2ccccc21)c1ccncc1
inactive: NCI-H23 lung 58.5% | NCI-H226 lung 86.8% | NCI-H322M lung 80.1% | HOP-62 NSCLC 56.3% | NCI-H460 lung 33.7% | HOP-92 NSCLC 55.9% | A549/ATCC NSCLC 49.1% | 786-0 renal 58.2% | COLO 205 colon 49.4%

CCCCN=C(N)c1ccc(OCCSCCOc2ccc(C(N)=NCCCC)cc2)cc1
active: COLO 205 colon 7.64%
inactive: NCI-H23 lung 40.4% | NCI-H226 lung 59.2% | NCI-H322M lung 69.2% | HOP-62 NSCLC 67.7% | NCI-H460 lung 30.3% | HOP-92 NSCLC 40.1% | A549/ATCC NSCLC 19.5% | 786-0 renal 82.5%

COc1ccc(-c2nnc3c4[nH]cnc4ncn23)c(OC)c1
inactive: NCI-H23 lung 22.3% | NCI-H226 lung 43.5% | NCI-H322M lung 32.9% | HOP-62 NSCLC 25.8% | NCI-H460 lung 39.4% | HOP-92 NSCLC 52.9% | A549/ATCC NSCLC 71.6% | 786-0 renal 21.3% | COLO 205 colon 32.5%

CC(C)CNc1nc(N=[N+]=[N-])nc(NCC(C)C)n1
inactive: NCI-H23 lung 59.9% [100 µM] | NCI-H226 lung 75.8% [100 µM] | NCI-H322M lung 92.5% [100 µM] | HOP-62 NSCLC 84.1% [100 µM] | NCI-H460 lung 68.8% [100 µM] | A549/ATCC NSCLC 56.3% [100 µM] | 786-0 renal 55.5% [100 µM] | COLO 205 colon 99.2% [100 µM]
active: HOP-92 NSCLC -6.14% [100 µM]

CC(C)OP(=O)(OC(C)C)c1ncc(-c2ccc(C(F)(F)F)cc2)c(NC2CCCCCC2)n1
active: NCI-H23 lung -47.6% [33.3 µM] | NCI-H226 lung -50.3% [33.3 µM] | NCI-H322M lung -70% [33.3 µM] | HOP-62 NSCLC -27.1% [33.3 µM] | NCI-H460 lung -64.5% [33.3 µM] | HOP-92 NSCLC -93.7% [33.3 µM] | A549/ATCC NSCLC -33.6% [33.3 µM] | 786-0 renal -67.6% [33.3 µM] | COLO 205 colon -78% [33.3 µM]

COc1ccc(C(=O)/C=C/c2cccc(Nc3ccnc4cc(Cl)ccc34)c2)cc1
active: 786-0 renal -35.4%
inactive: NCI-H23 lung 43.2% | NCI-H226 lung 54.3% | NCI-H322M lung 49.6% | HOP-62 NSCLC 18.8% | NCI-H460 lung 31.6% | HOP-92 NSCLC 29.1% | A549/ATCC NSCLC 29.4% | COLO 205 colon 45.1%

N#Cc1c(NC(=O)c2ccco2)[n+]([O-])c2ccccc2[n+]1[O-]
inactive: NCI-H23 lung 110% | NCI-H226 lung 86.1% | NCI-H322M lung 103% | HOP-62 NSCLC 82.9% | NCI-H460 lung 107% | HOP-92 NSCLC 164% | A549/ATCC NSCLC 99.7% | 786-0 renal 99.2% | COLO 205 colon 105%
